The campaign covered roughly 5,500 compounds. About 2,000 (36%) were called active. About 18% were inconclusive and are not listed. The list shows a part of the results. Unmarked numbers belong to inactive results. Cut-off read from the data, not from the text of the source: active = normalized growth mostly below about 0.91 (no sharp cut-off); inconclusive = no clear call, values can overlap the other calls; inactive = mostly above about 0.92.
Test: chemical genetic growth profiling, strain panel (AID 1159580);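 note: tested at 20 µM; growth read once vehicle control cultures reached saturation at 30 °C; 1 = growth at the plate median or of vehicle wells; lower values mean less growth of the strain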
Conditions: growth OD

## COc1ccc2oc3ccccc3c(=O)c2c1
S. cerevisiae deletion strains, locus YJL187C, strain SWE1, hits give low values
  normalized growth: 0.834 (active)
S. cerevisiae deletion strains, locus YJR043C, strain POL32, hits give low values
  normalized growth: 0.932
S. cerevisiae deletion strains, locus YJR075W, strain HOC1, hits give low values
  normalized growth: 0.885
S. cerevisiae deletion strains, locus YKL009W, strain mrt4, hits give low values
  normalized growth: 0.886
S. cerevisiae deletion strains, locus YKL068W, hits give low values
  normalized growth: 0.949
S. cerevisiae deletion strains, locus YKL085W, strain MDH1 (second series), hits give low values
  normalized growth: 0.914 (active)
S. cerevisiae deletion strains, locus YKL085W, strain MDH1, hits give low values
  normalized growth: 0.914 (active)
S. cerevisiae deletion strains, locus YKL160W, strain elf1, hits give low values
  normalized growth: 0.823 (active)
S. cerevisiae deletion strains, locus YKL190W, strain CNB1, hits give low values
  normalized growth: 0.922
S. cerevisiae deletion strains, locus YKR001C, strain vps1, hits give low values
  normalized growth: 0.526 (active)
S. cerevisiae deletion strains, locus YKR026C, strain gcn3, hits give low values
  normalized growth: 0.927
S. cerevisiae deletion strains, locus YKR091W, strain srl3, hits give low values
  normalized growth: 0.945
S. cerevisiae deletion strains, locus YLL001W, strain dnm1, hits give low values
  normalized growth: 0.875 (active)
S. cerevisiae deletion strains, locus YLL026W, hits give low values
  normalized growth: 0.879 (active)
S. cerevisiae deletion strains, locus YLL041C, strain sdh2, hits give low values
  normalized growth: 0.937
S. cerevisiae deletion strains, locus YLR027C, strain aat2, hits give low values
  normalized growth: 0.855 (active)
S. cerevisiae deletion strains, locus YLR039C, strain RIC1, hits give low values
  normalized growth: 0.486 (active)
S. cerevisiae deletion strains, locus YLR058C, strain SHM2, hits give low values
  normalized growth: 0.861 (active)
S. cerevisiae deletion strains, locus YLR102C, strain apc9, hits give low values
  normalized growth: 0.907 (active)
S. cerevisiae deletion strains, locus YLR221C, strain rsa3, hits give low values
  normalized growth: 0.821 (active)
S. cerevisiae deletion strains, locus YLR258W, strain gsy2, hits give low values
  normalized growth: 0.871 (active)
S. cerevisiae deletion strains, locus YLR262C, strain YPT6 (second series), hits give low values
  normalized growth: 0.597 (active)
S. cerevisiae deletion strains, locus YLR262C, strain YPT6, hits give low values
  normalized growth: 0.577 (active)
S. cerevisiae deletion strains, locus YLR268W, strain sec22, hits give low values
  normalized growth: 0.84 (active)
S. cerevisiae deletion strains, locus YLR320W, strain mms22, hits give low values
  normalized growth: 0.464 (active)
S. cerevisiae deletion strains, locus YLR330W, strain CHS5, hits give low values
  normalized growth: 0.854 (active)
S. cerevisiae deletion strains, locus YLR342W, strain FKS1 (second series), hits give low values
  normalized growth: 0.945
S. cerevisiae deletion strains, locus YLR342W, strain FKS1, hits give low values
  normalized growth: 0.952
S. cerevisiae deletion strains, locus YLR357W, strain rsc2, hits give low values
  normalized growth: 1.09
S. cerevisiae deletion strains, locus YLR370C, strain arc18, hits give low values
  normalized growth: 0.946
S. cerevisiae deletion strains, locus YLR371W, strain rom2, hits give low values
  normalized growth: 0.7 (active)
S. cerevisiae deletion strains, locus YLR384C, strain iki3, hits give low values
  normalized growth: 0.912 (active)
S. cerevisiae deletion strains, locus YLR418C, strain cdc73, hits give low values
  normalized growth: 0.659 (active)
S. cerevisiae deletion strains, locus YML016C, strain PPZ1, hits give low values
  normalized growth: 0.881 (active)
S. cerevisiae deletion strains, locus YML032C, strain rad52, hits give low values
  normalized growth: 0.755 (active)
S. cerevisiae deletion strains, locus YML120C, strain ndi1, hits give low values
  normalized growth: 0.742 (active)
S. cerevisiae deletion strains, locus YML124C, strain tub3, hits give low values
  normalized growth: 0.902 (active)
S. cerevisiae deletion strains, locus YMR058W, strain fet3, hits give low values
  normalized growth: 0.86 (active)
S. cerevisiae deletion strains, locus YMR078C, strain ctf18, hits give low values
  normalized growth: 0.852 (active)
S. cerevisiae deletion strains, locus YMR125W, strain sto1, hits give low values
  normalized growth: 0.713 (active)
S. cerevisiae deletion strains, locus YMR129W, hits give low values
  normalized growth: 0.95
S. cerevisiae deletion strains, locus YMR205C, strain PFK2, hits give low values
  normalized growth: 0.78 (active)
S. cerevisiae deletion strains, locus YMR223W, strain ubp8, hits give low values
  normalized growth: 0.84 (active)
S. cerevisiae deletion strains, locus YMR231W, strain pep5, hits give low values
  normalized growth: 0.915 (active)
S. cerevisiae deletion strains, locus YMR307W, strain GAS1, hits give low values
  normalized growth: 0.845
S. cerevisiae deletion strains, locus YNL067W, strain RPL9B, hits give low values
  normalized growth: 0.874
S. cerevisiae deletion strains, locus YNL071W, strain lat1, hits give low values
  normalized growth: 0.421 (active)
S. cerevisiae deletion strains, locus YNL128W, strain TEP1, hits give low values
  normalized growth: 0.815 (active)
S. cerevisiae deletion strains, locus YNL209W, strain ssb2, hits give low values
  normalized growth: 0.934
S. cerevisiae deletion strains, locus YNL233W, strain BNI4, hits give low values
  normalized growth: 0.81 (active)
S. cerevisiae deletion strains, locus YNL248C, strain rpa49, hits give low values
  normalized growth: 0.397 (active)
S. cerevisiae deletion strains, locus YNL250W, strain rad50, hits give low values
  normalized growth: 0.866 (active)
S. cerevisiae deletion strains, locus YNL271C, strain bni1, hits give low values
  normalized growth: 0.874 (active)
S. cerevisiae deletion strains, locus YNL298W, strain CLA4, hits give low values
  normalized growth: 0.869 (active)
S. cerevisiae deletion strains, locus YNL307C, strain MCK1, hits give low values
  normalized growth: 0.569 (active)
S. cerevisiae deletion strains, locus YNL322C, strain KRE1 (second series), hits give low values
  normalized growth: 0.992
S. cerevisiae deletion strains, locus YNR049C, strain mso1, hits give low values
  normalized growth: 0.947
S. cerevisiae deletion strains, locus YNR052C, strain pop2, hits give low values
  normalized growth: 0.874 (active)
S. cerevisiae deletion strains, locus YOL012C, strain htz1
  normalized growth: 0.651
S. cerevisiae deletion strains, locus YOL147C, strain pex11, hits give low values
  normalized growth: 0.906 (active)
S. cerevisiae deletion strains, locus YOR001W, strain rrp6, hits give low values
  normalized growth: 0.825 (active)
S. cerevisiae deletion strains, locus YOR061W, strain CKA2, hits give low values
  normalized growth: 0.886 (active)
S. cerevisiae deletion strains, locus YOR069W, strain VPS5, hits give low values
  normalized growth: 0.918 (active)
S. cerevisiae deletion strains, locus YOR070C, strain gyp1, hits give low values
  normalized growth: 0.859 (active)
S. cerevisiae deletion strains, locus YOR080W, strain dia2, hits give low values
  normalized growth: 0.959
S. cerevisiae deletion strains, locus YOR083W, strain WHI5, hits give low values
  normalized growth: 0.789 (active)
S. cerevisiae deletion strains, locus YOR106W, strain vam3, hits give low values
  normalized growth: 0.817 (active)
S. cerevisiae deletion strains, locus YOR136W, strain idh2, hits give low values
  normalized growth: 0.922
S. cerevisiae deletion strains, locus YOR144C, strain elg1, hits give low values
  normalized growth: 0.904 (active)
S. cerevisiae deletion strains, locus YOR184W, strain ser1, hits give low values
  normalized growth: 0.771 (active)
S. cerevisiae deletion strains, locus YOR265W, strain rbl2, hits give low values
  normalized growth: 0.932
S. cerevisiae deletion strains, locus YOR270C, strain vph1, hits give low values
  normalized growth: 0.528 (active)
S. cerevisiae deletion strains, locus YOR290C, strain snf2, hits give low values
  normalized growth: 0.686 (active)
S. cerevisiae deletion strains, locus YOR316C, strain cot1, hits give low values
  normalized growth: 0.903 (active)
S. cerevisiae deletion strains, locus YPL051W, strain arl3, hits give low values
  normalized growth: 0.772 (active)
S. cerevisiae deletion strains, locus YPL078C, strain atp4, hits give low values
  normalized growth: 0.773 (active)
S. cerevisiae deletion strains, locus YPL106C, strain sse1, hits give low values
  normalized growth: 0.78 (active)
S. cerevisiae deletion strains, locus YPL240C, strain hsp82, hits give low values
  normalized growth: 0.931
S. cerevisiae deletion strains, locus YPL241C, strain CIN2, hits give low values
  normalized growth: 0.917 (active)
S. cerevisiae deletion strains, locus YPR119W, strain clb2, hits give low values
  normalized growth: 0.907 (active)
S. cerevisiae deletion strains, locus YPR141C, strain kar3, hits give low values
  normalized growth: 0.882 (active)
S. cerevisiae deletion strains, locus YPR163C, strain tif3, hits give low values
  normalized growth: 0.756 (active)
S. cerevisiae deletion strains, locus YPR167C, strain met16, hits give low values
  normalized growth: 0.925
S. cerevisiae deletion strains, strain wtn01, hits give low values
  normalized growth: 0.87 (active)
S. cerevisiae strains, strain wild type, hits give low values
  normalized growth: 0.874 (active)
